Source: PubChem
RGS4-Gao reg – human RGS4-Galphao interaction regulation; P09471; Multiplexed bead flow cytometry, RGS4-Galphao binding; actives lie on both sides; binding response (% of control), % at 10 µM; 220,000 tested, 0.33% active; in the data active = binding response below about 49% or above about 150%; inactive = in between;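 also: fluorescent Galphao activated with aluminum fluoride binding bead-coupled RGS4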
Target sequence (P09471 whole entry, looked up): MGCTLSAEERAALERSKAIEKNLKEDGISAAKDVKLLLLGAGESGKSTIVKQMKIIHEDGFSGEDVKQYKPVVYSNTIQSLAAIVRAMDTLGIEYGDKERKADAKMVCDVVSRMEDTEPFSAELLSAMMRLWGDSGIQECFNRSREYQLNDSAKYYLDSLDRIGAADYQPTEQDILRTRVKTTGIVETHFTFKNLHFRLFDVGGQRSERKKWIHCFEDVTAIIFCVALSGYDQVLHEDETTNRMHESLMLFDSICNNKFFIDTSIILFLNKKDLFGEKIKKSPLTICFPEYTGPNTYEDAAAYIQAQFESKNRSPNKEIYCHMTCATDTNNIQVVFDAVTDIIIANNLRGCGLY
RGS8-Gao – regulators of human RGS8-Galphao interaction; multiplexed bead flow cytometry, RGS8-Galphao binding; actives lie on both sides; response (percent of control binding), % at 10 µM; 220,000 tested, 0.34% active; AID 1423; in the data active = response below about 60% or above about 140%; inactive = in between;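 also: Galphao activated as the GDP aluminium fluoride complex binding bead-coupled RGS8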
RGS7-Gao reg – regulators of human RGS7-Galphao interaction; 220,000 tested, 0.35% active; AID 1439; P09471; Multiplexed bead flow cytometry, RGS7-Galphao binding; actives lie on both sides; binding response (% of control), % at 10 µM; in the data active = binding response below about 49% or above about 150%; inconclusive = no clear call, values can overlap the other calls; inactive = in between;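 also: fluorescent Galphao held in activated GDP-AlF4 state binding bead-coupled RGS7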
RGS16-Gao HTS – regulators of human RGS16-Galphao interaction; O15492+P09471; bead-based flow cytometry RGS16-Galphao binding, fluorescence; actives lie on both sides; binding response (% of control), % at 10 µM; 220,000 tested, 0.38% active; call rule not given here;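 also: Galphao activated by GDP with aluminum fluoride before binding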
Target sequence (O15492 whole entry, looked up): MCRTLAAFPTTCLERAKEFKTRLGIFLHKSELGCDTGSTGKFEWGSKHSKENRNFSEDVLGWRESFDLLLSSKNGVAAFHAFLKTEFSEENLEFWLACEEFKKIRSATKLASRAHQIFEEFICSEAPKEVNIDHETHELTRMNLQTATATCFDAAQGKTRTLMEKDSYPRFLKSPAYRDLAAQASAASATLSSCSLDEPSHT
Target sequence (P09471 whole entry, looked up): as the sequence (P09471 whole entry, looked up) above
GSH bead fluor – compound fluoresces at 488/530 nm on GSH beads | 190,000 tested, 0.25% active | AID 1776 | GSH beads flow cytometry, compound fluorescence 488/530 nm; active compounds read high | fluorescence (KMESF) at 10 µM; in the data active = fluorescence above about 89;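 also: glutathione beads carrying GST-tagged Bcl family fusion proteins plus one bare bead set; values are compound well signal with DMSO vehicle wells as background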
Avidin bead fluor – compound fluoresces at 488/530 nm on avidin beads. compound fluorescence 488/530 nm, flow cytometry; active compounds read high. fluorescence (KMESF) at 10 µM. 220,000 tested, 0.38% active; in the data active = fluorescence above about 47
Starred values were filed as active, the others as inactive; ? = inconclusive; . = no result shown. Most compounds without a hit are left out; they make up all but 1.2% or so of the library.

SMILES	RGS4-Gao reg	RGS8-Gao	RGS7-Gao reg	RGS16-Gao HTS	GSH bead fluor	Avidin bead fluor
Cn1ccnc1SCC(=O)Nc1cccc2ccccc12	103.4	111.3	103.3	131.2	11	7
O=C1C2CCCN2C(c2cccc(Br)c2)N1c1ccc(F)cc1 (stereo unspecified)	100.9	100.8	113.3	103.7	16	48*
CC(=O)Nc1ccc(C(=O)Nc2nc(-c3cccnc3)cs2)cc1	116.2	89.5	?	90.3	8	63*
CCN(C(=O)COC(=O)c1ccc(Cl)c(N)c1)C1CCS(=O)(=O)C1 (stereo unspecified)	104.2	102.9	110.2	105.5	12	6
O=C(NC(=O)N1CCN(c2ccc([N+](=O)[O-])cn2)CC1)c1ccccc1F	98.5	97.7	?	95.4	.	7
O=C1CSC(=S)N1c1cccnc1	99.7	101.1	97.6	99.2	266*	7
CC1=Nc2ccccc2N=C(NC(=O)CN2CCN(c3ccc(F)cc3)CC2)C1c1ccccc1 (stereo unspecified)	107.0	105.1	?	107.9	.	5
Cc1ccc2c(CSc3nnc(C4CC4)n3N)cc(=O)oc2c1	100.6	99.2	100.5	101.9	262*	9
N#C/C(=C\c1cccc(Cl)c1)c1n[nH]c(Cn2cncn2)n1	97.5	99.0	99.0	98.0	12	10
CCOc1ccccc1NC(=O)N1CCC(c2nc3ccccc3[nH]2)CC1	103.6	102.4	102.2	101.4	259*	7
O=C(CSC1c2ccccc2C(=O)N1c1ccccc1)N1CCOCC1 (stereo unspecified)	99.2	96.8	99.5	91.4	8	6
O=C(Nc1ccccc1F)C1CCN(C(=O)Cc2ccccc2)CC1	108.8	95.4	104.0	62.8	28	2
COC(=O)c1ccc(-c2ccc(C(=O)N3CCCN(C)CC3)cc2)cc1	103.5	100.7	103.0	109.4	256*	6
COc1ccc(NC(=O)CSc2nnc(CNC(=O)c3ccco3)o2)cc1	105.0	105.3	107.6	110.9	11	25
Cc1ccc(-c2ccc(CCC(=O)O)n2Cc2ccco2)cc1	95.1	97.9	100.0	96.2	13	49*
CC(C)(C)n1cc(S(=O)(=O)c2ccccc2)[nH]c1=O	100.3	98.7	101.5	100.8	26	16
Clc1ccccc1C1=CC(c2ccco2)n2nnnc2N1 (stereo unspecified)	98.2	100.2	96.3	97.6	18	6
Cc1ccc(NC(=O)CN(C)S(=O)(=O)c2cccc3cccnc23)cc1	99.5	74.5	63.7	129.6	20	4
Cc1ccc(-c2ccc(S(=O)(=O)NCC3CCCO3)cc2)cc1 (stereo unspecified)	102.1	101.8	100.8	101.4	11	12
Cc1ccc(/C=C2\CCC3=C2OC(N)=C(C#N)C3c2ccc(C)cc2)cc1 (stereo unspecified)	116.6	104.6	116.9	118.1	40	66*
COc1ccc(-c2c(C#N)c(C)nc3c2C(=O)c2ccccc2-3)cc1	100.7	103.2	98.2	100.1	14	39
CCc1c(C(=O)NNC(=S)NCCc2ccccc2)csc1C	92.4	96.5	96.8	94.1	148*	3
CC(=O)OCC(=O)Nc1ccc(Cl)cc1Cl	123.8	112.5	113.9	113.4	231*	4
COc1ccccc1C1CCN(C(=O)c2ccco2)CC1	96.3	103.4	?	102.7	.	7
c1ccc2c3c([nH]c2c1)-c1[nH]ncc1CC3	97.0	99.2	96.2	102.1	265*	7
SMILES	RGS4-Gao reg	RGS8-Gao	RGS7-Gao reg	RGS16-Gao HTS	GSH bead fluor	Avidin bead fluor
CCc1ccc(NC(=O)c2onc(C)c2Cl)cc1	105.3	100.0	108.8	104.3	19	6
COc1cc(S(=O)(=O)N(Cc2cccs2)CC2CCCO2)ccc1-n1cnnn1 (stereo unspecified)	96.6	102.4	126.3	107.5	17	50*
COC(=O)c1cccc(NC(=O)c2nn(C)c(=O)c3ccccc23)c1	107.1	104.4	102.0	114.4	185*	9
CC(C)(C)OC(=O)[C@H](Cc1ccccc1)NC(=O)c1nc[nH]c1C(=O)NC1CCN(C(=O)OC(C)(C)C)CC1	105.8	103.2	108.1	104.3	19	6
Cc1ccc(C#CC[N+](C)(C)CC#Cc2ccccc2)cc1	107.7	103.3	104.0	103.4	25	12
CCOC(=O)C(C)n1cnc2c(nnn2Cc2ccc(C)cc2)c1=O (stereo unspecified)	102.7	98.0	111.9	100.2	27	49*
Cc1cccc(C)c1NC(=O)COc1cccc(/C=N/NC(=O)C(=O)NCc2ccccc2)c1	103.6	100.1	112.8	101.8	18	57*
Cc1ccc2oc(C(=O)NCc3ccc4c(c3)OCO4)c(C)c2c1	100.8	101.2	99.8	100.5	10	7
CCOC(=O)C1=C(C)OC(N)=C(C(=O)OCC)C1c1ccncc1 (stereo unspecified)	99.9	101.5	106.2	111.0	244*	10
c1csc(CSc2nc3ccccc3s2)c1	98.7	99.8	99.9	102.5	276*	7
Cc1ccc(-c2nnn(CC(=O)N(Cc3ccccc3F)C(C(=O)NC3CCCC3)c3ccncc3)n2)o1 (stereo unspecified)	107.9	107.8	110.3	115.0	67	7
O=C(O)CCNc1cc2ccccc2cc1C(=O)O	104.8	96.4	101.7	92.0	255*	6
CN1CCCN(Cc2nc(-c3ccc(Cl)cc3)no2)CC1	100.8	102.1	101.5	100.4	10	3
CC(NC(=O)c1ccc2nc[nH]c2c1)c1ccccc1 (stereo unspecified)	102.8	106.5	109.0	112.0	25	11
COc1ccccc1NC(=O)Cn1cnc2sc(C)c(S(=O)(=O)N3CCCCC3)c2c1=O	103.1	100.6	101.9	99.0	24	5
CCc1nc2ccccc2c(=O)n1NC(=O)c1c(O)c2ccccc2n(CC)c1=O	104.4	98.5	101.1	101.0	17	11
CCn1cc(C(=O)O)c(=O)c2cc(F)c(N3CCN(C(=S)NC(=O)c4ccc(F)c(F)c4)CC3)cc21	101.4	101.1	96.4	101.0	9	9
CCN(CC)S(=O)(=O)c1cccc(NC(=O)COC(=O)c2ccc(Br)o2)c1	98.0	92.1	100.0	60.2	255*	4
O=C1Nc2ccccc2N(O)N1c1ccc(S(=O)(=O)Nc2ccccn2)cc1	114.6	113.0	128.1	118.6	32	64*
O=C1CN(C(=O)COC(=O)c2cc(S(=O)(=O)N3CCOCC3)ccc2Cl)c2ccccc2N1	105.5	103.2	?	107.3	.	.
CCc1cccc(CC)c1NC(=O)COC(=O)CC1c2ccccc2CCN1S(=O)(=O)c1ccccc1 (stereo unspecified)	104.0	97.8	128.4	96.7	12	78*
CC(=O)c1cc(F)c(N2CCN(C(=O)COc3ccc(F)cc3)CC2)cc1C	103.1	105.3	104.0	103.0	93*	5
